In PubChem BioAssay (NCI) one finds growth data, which are given here for nine compounds.

The panel holds about 83,000 compounds, 20% with a hit somewhere; the sample as a whole holds those more often.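 Percent growth is the endpoint: 0 to 100 indicates growth inhibition (40 means 60% inhibition), 0 means no net growth, and negative values indicate cell death.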 Unmarked numbers belong to inactive results. Active and inactive are the calls of the source. The calls were made as follows: active = growth percent below 10; inactive = the rest.

Test systems include SR leukemia; RPMI-8226 leukemia; OVCAR-8 ovarian; OVCAR-5 ovarian; OVCAR-4 ovarian; SK-OV-3 ovarian; IGROV1 ovarian; OVCAR-3 ovarian; HS 578T breast; NCI/ADR-RES ovarian; T-47D breast; BT-549 breast; MDA-MB-435 melanoma; SW-620 colon; MCF7 breast; HCT-116 colon; HCC-2998 colon; KM12 colon.
Test in all cases: NCI-60 one-dose screen, 48 h (100 = growth as untreated, 0 = no growth, -100 = all killed)
Holding throughout (conditions): 10 µM unless noted

In the case of `O=C1/C(=C/c2cc(F)cc(F)c2)Cc2cc(F)cc(F)c21`, the growth with SR leukemia is 62.8%; in the assay on RPMI-8226 leukemia, 94.1%; in the assay with OVCAR-8 ovarian it was 111%; in the assay on OVCAR-5 ovarian, 96.6%; in the assay with OVCAR-4 ovarian, 110%; in the assay on SK-OV-3 ovarian, 111%. Moreover, the growth with IGROV1 ovarian is 93.2%; in the assay with OVCAR-3 ovarian, 94.9%; in the assay with HS 578T breast, 90.5%; in the assay on NCI/ADR-RES ovarian, 98.2%; in the assay on T-47D breast, 107%; in the assay with BT-549 breast it was 96.5%. The growth was 94.8% with MDA-MB-435 melanoma; 99.2% in the assay with SW-620 colon; 56.7% with MCF7 breast; 79.8% with HCT-116 colon; 105% with HCC-2998 colon; 92.6% with KM12 colon.

Regarding `CN(C)CCCn1c(=O)c2cc([N+](=O)[O-])ccc2c2cnc3[nH]ccc3c21`, the growth in the assay with SR leukemia was -27.6% (active); with RPMI-8226 leukemia, 45.4%; in the assay with OVCAR-8 ovarian, 35.1%; with OVCAR-5 ovarian, 73.1%; in the assay on OVCAR-4 ovarian it was 61%; in the assay on SK-OV-3 ovarian it was 63.8%. The growth in the assay on IGROV1 ovarian was 54.9%; in the assay with OVCAR-3 ovarian it was 68.2%; with HS 578T breast, 75.3%; with NCI/ADR-RES ovarian, 51.7%; with T-47D breast, 86.5%; in the assay on BT-549 breast, 68.7%. Besides, the growth with MDA-MB-435 melanoma is 67.7%; with SW-620 colon, 33.1%; in the assay with MCF7 breast it was -12% (active); in the assay with HCT-116 colon it was 12.4%; with HCC-2998 colon, 60%; in the assay on KM12 colon, 47.9%.

On to `CN(C)c1nc(-c2cccs2)n2nc(-c3ccco3)cc2n1`, for which the growth in the assay with SR leukemia was 74.1%; in the assay with RPMI-8226 leukemia it was 73.2%; in the assay with OVCAR-8 ovarian it was 96%; in the assay on OVCAR-5 ovarian it was 99.4%; in the assay on OVCAR-4 ovarian, 74.6%; with SK-OV-3 ovarian, 90.2%. Besides, the growth was 81.1% in the assay with IGROV1 ovarian; 101% in the assay on OVCAR-3 ovarian; 99.2% with HS 578T breast; 93.5% in the assay on NCI/ADR-RES ovarian; 53.5% with T-47D breast; 94% with BT-549 breast. For the same compound, the growth in the assay with MDA-MB-435 melanoma was 104%; with SW-620 colon, 96.7%; with MCF7 breast it was 36.3%; with HCT-116 colon it was 91.4%; with HCC-2998 colon it was 93.9%; in the assay on KM12 colon, 81.4%.

Regarding `CC(=O)Cc1ccccn1`, the growth is 108% in the assay on SR leukemia; 103% in the assay with RPMI-8226 leukemia; 110% with OVCAR-8 ovarian; 110% in the assay with OVCAR-5 ovarian; 106% in the assay on OVCAR-4 ovarian; 119% in the assay on SK-OV-3 ovarian. Further, the growth in the assay with IGROV1 ovarian was 107%; with OVCAR-3 ovarian it was 105%; in the assay with HS 578T breast it was 107%; with NCI/ADR-RES ovarian, 108%; in the assay with T-47D breast it was 108%; with BT-549 breast it was 97.8%. The growth with MDA-MB-435 melanoma was 102%; with SW-620 colon, 108%; with MCF7 breast, 97.8%; in the assay on HCT-116 colon it was 107%; in the assay on HCC-2998 colon it was 111%; in the assay on KM12 colon it was 105%.

With `c1coc(CNc2c3ccccc3nc3ccccc23)c1`, the growth was 34% with SR leukemia; 56.6% in the assay with RPMI-8226 leukemia; 47.5% with OVCAR-8 ovarian; 76.4% in the assay on OVCAR-5 ovarian; 56.2% with OVCAR-4 ovarian; 70.9% in the assay on SK-OV-3 ovarian. For the same compound, the growth in the assay with IGROV1 ovarian was 61.8%; in the assay on OVCAR-3 ovarian, 96.9%; in the assay with HS 578T breast it was 84%; in the assay with NCI/ADR-RES ovarian, 44.8%; in the assay on T-47D breast it was 69.3%; in the assay on BT-549 breast it was 97.4%. Besides, the growth in the assay with MDA-MB-435 melanoma was 87.6%; in the assay on SW-620 colon, 42.3%; in the assay on MCF7 breast it was 21.3%; in the assay with HCT-116 colon, 24.1%; with HCC-2998 colon it was 68.9%; in the assay with KM12 colon, 85.5%.

As for `COc1cc2c(=O)n(CCCN(C)C)c3c4cc[nH]c4ncc3c2cc1OC`, the growth in the assay on SR leukemia was 15.7%; in the assay on RPMI-8226 leukemia it was 22.2%; in the assay on OVCAR-8 ovarian, 27.8%; with OVCAR-5 ovarian it was 71%; in the assay on OVCAR-4 ovarian, 34.7%; in the assay on SK-OV-3 ovarian, 42.8%. In addition, the growth was 45.2% in the assay on IGROV1 ovarian; 49.1% in the assay on OVCAR-3 ovarian; 65% in the assay with HS 578T breast; 89.4% in the assay with NCI/ADR-RES ovarian; 63.9% in the assay with T-47D breast; 72.5% in the assay with BT-549 breast. Moreover, the growth is 51% with MDA-MB-435 melanoma; 24.9% in the assay with SW-620 colon; 15.5% in the assay with MCF7 breast; 16.8% with HCT-116 colon; 55.7% in the assay with HCC-2998 colon; 19.2% with KM12 colon.

Turning to `COc1ccc(-c2cc(C(=O)Nc3ccc(Br)cc3)nc3[nH]c(=O)sc23)cc1`, the growth in the assay with SR leukemia is 65.1%; in the assay on RPMI-8226 leukemia, 14.2%; with OVCAR-8 ovarian, 43.1%; with OVCAR-5 ovarian it was 84.9%; in the assay on OVCAR-4 ovarian, 34.2%; in the assay with SK-OV-3 ovarian, 26.7%. Also, the growth in the assay on IGROV1 ovarian was 25.2%; in the assay on OVCAR-3 ovarian, 36.9%; in the assay on HS 578T breast it was 41.6%; in the assay with NCI/ADR-RES ovarian, 40.7%; in the assay on T-47D breast, -0.894% (active); in the assay on BT-549 breast, 47%. Moreover, the growth is 39.6% in the assay with MDA-MB-435 melanoma; 57.1% in the assay on SW-620 colon; 24.3% in the assay on MCF7 breast; 32.1% in the assay on HCT-116 colon; 36.1% in the assay on HCC-2998 colon; 34.7% in the assay on KM12 colon.

For the compound `O=C(O)c1cc2cc(OCc3ccccc3)ccc2[nH]1`, the growth in the assay on SR leukemia is 104%; with RPMI-8226 leukemia, 94.3%; in the assay with OVCAR-8 ovarian, 87.9%; in the assay on OVCAR-5 ovarian, 109%; with OVCAR-4 ovarian it was 97.5%; in the assay on SK-OV-3 ovarian it was 94.7%. In addition, the growth was 110% in the assay on IGROV1 ovarian; 102% with OVCAR-3 ovarian; 97.1% in the assay with HS 578T breast; 109% in the assay on NCI/ADR-RES ovarian; 101% with T-47D breast; 84.9% with BT-549 breast. Also, the growth with MDA-MB-435 melanoma is 111%; with SW-620 colon, 102%; in the assay with MCF7 breast, 62.4%; with HCT-116 colon, 100%; with HCC-2998 colon, 104%; with KM12 colon, 96.8%.

As for `O=C(N/N=C\c1cc(Br)ccc1O)c1ccncc1`, the growth with SR leukemia was 14.2%; with RPMI-8226 leukemia it was 36.9%; with OVCAR-8 ovarian, 27.5%; in the assay with OVCAR-5 ovarian it was 54.8%; with OVCAR-4 ovarian it was 36.8%; in the assay with SK-OV-3 ovarian it was 38.3%. The growth in the assay with IGROV1 ovarian was 25.2%; in the assay on OVCAR-3 ovarian, 25.1%; in the assay with HS 578T breast it was 76.5%; with NCI/ADR-RES ovarian, 12.4%; with T-47D breast, -3.65% (active); in the assay on BT-549 breast it was 45.2%. The growth is 64.1% with MDA-MB-435 melanoma; 37.7% in the assay with SW-620 colon; 2.38% (active) in the assay on MCF7 breast; 21% with HCT-116 colon; 42.7% in the assay with HCC-2998 colon; 25.8% in the assay with KM12 colon.
